From PubChem BioAssay
Activity calls are given as the source filed them.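 Rule for the calls, unless noted: active = mean z-score across replicates of 1.96 or higher in either the MELAS or the Rieske mutant cell line; inactive = the rest.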

Assay: MELAS cybrid and Rieske KO viability enhancers – cell-based, MELAS cybrids, Rieske KO mouse fibroblasts, CellTiter-Glo, primary screen (AID 1508586);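 note: z relative to plate mean and SD of compound and empty wells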
Details: MELAS cybrid survival, low glucose, CellTiter-Glo 48 h; stronger effect = higher value

| SMILES | z-score |
| --- | --- |
| Cc1ccc2nc(NCCN)c3ncc(C)n3c2c1 | -0.409 (inactive) |
| CC(C)c1cnn2c(NCc3ccccc3)cc(NCCCCCCN)nc12 | -0.424 (inactive) |
| O=C1NCCc2[nH]c(-c3ccncc3)cc21 | 0.826 (inactive) |
| CNC(=O)c1ccc(N2C(=S)N(c3ccc(C#N)c(C(F)(F)F)c3)C(=O)C2(C)C)cc1F | -0.357 (inactive) |
| Cn1cncc1[C@@](N)(c1ccc(Cl)cc1)c1ccc2c(c1)c(-c1cccc(Cl)c1)cc(=O)n2C | -0.557 (inactive) |
| O=C(O)c1ccc2c(c1)nc(Nc1cccc(Cl)c1)c1ccncc12 | -0.486 (inactive) |
| C#Cc1cccc(Nc2ncnc3cc(OCCOC)c(OCCO)cc23)c1 | -0.467 (inactive) |
| CC(C)CC(=O)Nc1n[nH]c2c1CN(C(=O)C1CCN(C)CC1)C2(C)C | 2.08 (active) |
| CNC(=O)Nc1ccc(-c2nc(N3CC4CCC(C3)O4)c3cnn(C4CCC5(CC4)OCCO5)c3n2)cc1 | 3.93 (active) |
| C=CCn1c(=O)c2cnc(Nc3ccc(N4CCN(C)CC4)cc3)nc2n1-c1cccc(C(C)(C)O)n1 | 0.245 (inactive) |
| O=C(O)[C@H](Cc1c[nH]c2ccccc12)N1C(=O)c2ccccc2C1=O | -0.375 (inactive) |
| COc1ccc(F)c(F)c1C(=O)c1cnc(NC2CCN(S(C)(=O)=O)CC2)nc1N | 2.86 (active) |
| Cc1ccc(S(=O)(=O)OCC(=O)Nc2ccc(C(=O)O)c(O)c2)cc1 | -0.344 (inactive) |
| O=C(NC1CCNCC1)c1[nH]ncc1NC(=O)c1c(Cl)cccc1Cl | 0.31 (inactive) |
| CN(C)CCN1C(=O)c2cccc3cc(N)cc(c23)C1=O | -0.14 (inactive) |
| NCC(=O)Nc1ccc(-n2nc(C(F)(F)F)cc2-c2ccc3c(ccc4ccccc43)c2)cc1 | -0.432 (inactive) |
| CC(C)(C)c1cc(C(C)(C)C)c(NC(=O)c2c[nH]c3ccccc3c2=O)cc1O | -0.385 (inactive) |
| CCCCCCCCCCCC(CC1OC(=O)C1CCCCCC)OC(=O)C(CC(C)C)NC=O (configuration not stated) | 1.14 (inactive) |

Same assay, conditions: Rieske KO mouse fibroblast survival, low glucose, CellTiter-Glo 72 h

| SMILES | z-score |
| --- | --- |
| Cc1ccc2nc(NCCN)c3ncc(C)n3c2c1 | -2.24 |
| CC(C)c1cnn2c(NCc3ccccc3)cc(NCCCCCCN)nc12 | -0.75 |
| O=C1NCCc2[nH]c(-c3ccncc3)cc21 | -3.11 |
| CNC(=O)c1ccc(N2C(=S)N(c3ccc(C#N)c(C(F)(F)F)c3)C(=O)C2(C)C)cc1F | 0.602 |
| Cn1cncc1[C@@](N)(c1ccc(Cl)cc1)c1ccc2c(c1)c(-c1cccc(Cl)c1)cc(=O)n2C | -0.393 |
| O=C(O)c1ccc2c(c1)nc(Nc1cccc(Cl)c1)c1ccncc12 | -0.116 |
| C#Cc1cccc(Nc2ncnc3cc(OCCOC)c(OCCO)cc23)c1 | -0.287 |
| CC(C)CC(=O)Nc1n[nH]c2c1CN(C(=O)C1CCN(C)CC1)C2(C)C | -0.842 |
| CNC(=O)Nc1ccc(-c2nc(N3CC4CCC(C3)O4)c3cnn(C4CCC5(CC4)OCCO5)c3n2)cc1 | -1.7 |
| C=CCn1c(=O)c2cnc(Nc3ccc(N4CCN(C)CC4)cc3)nc2n1-c1cccc(C(C)(C)O)n1 | 1.66 |
| O=C(O)[C@H](Cc1c[nH]c2ccccc12)N1C(=O)c2ccccc2C1=O | -0.075 |
| COc1ccc(F)c(F)c1C(=O)c1cnc(NC2CCN(S(C)(=O)=O)CC2)nc1N | -3.07 |
| Cc1ccc(S(=O)(=O)OCC(=O)Nc2ccc(C(=O)O)c(O)c2)cc1 | 0.295 |
| O=C(NC1CCNCC1)c1[nH]ncc1NC(=O)c1c(Cl)cccc1Cl | -1.14 |
| CN(C)CCN1C(=O)c2cccc3cc(N)cc(c23)C1=O | -0.182 |
| NCC(=O)Nc1ccc(-n2nc(C(F)(F)F)cc2-c2ccc3c(ccc4ccccc43)c2)cc1 | -0.00325 |
| CC(C)(C)c1cc(C(C)(C)C)c(NC(=O)c2c[nH]c3ccccc3c2=O)cc1O | 0.598 |
| CCCCCCCCCCCC(CC1OC(=O)C1CCCCCC)OC(=O)C(CC(C)C)NC=O (configuration not stated) | -1.74 |

Assay: drug combination growth inhibition, ovarian cancer – cell-based, oncology-focused library, rucaparib conditional, profiling panel (AID 1508598;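 active = normalized viability below 100% at a tested concentration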)
Details: patient-derived ovarian cancer cells, CellTiter-Glo viability, 144 h; at 0.000305 µM; OCI-C5x cells; with rucaparib 10 µM; stronger effect = lower value; 100% = cells with rucaparib alone

| SMILES | viability |
| --- | --- |
| CNC(=O)c1ccc(N2C(=S)N(c3ccc(C#N)c(C(F)(F)F)c3)C(=O)C2(C)C)cc1F | 110% (inactive) |
| Cn1cncc1[C@@](N)(c1ccc(Cl)cc1)c1ccc2c(c1)c(-c1cccc(Cl)c1)cc(=O)n2C | 113% (inactive) |
| O=C(O)c1ccc2c(c1)nc(Nc1cccc(Cl)c1)c1ccncc12 | 103% (inactive) |
| CC(C)C[C@H](NC(=O)CNC(=O)c1cc(Cl)ccc1Cl)B(O)O | 111% (inactive) |
| CC1(C)CCC(c2ccc(Cl)cc2)=C(CN2CCN(c3ccc(C(=O)NS(=O)(=O)c4ccc(N[C@H](CCN5CCOCC5)CSc5ccccc5)c(S(=O)(=O)C(F)(F)F)c4)cc3)CC2)C1 | 37.1% (active) |
| C#Cc1cccc(Nc2ncnc3cc(OCCOC)c(OCCO)cc23)c1 | 118% (inactive) |
| CC(C)CC(=O)Nc1n[nH]c2c1CN(C(=O)C1CCN(C)CC1)C2(C)C | 123% (inactive) |
| C=CCn1c(=O)c2cnc(Nc3ccc(N4CCN(C)CC4)cc3)nc2n1-c1cccc(C(C)(C)O)n1 | 126% (inactive) |
| O=C(O)[C@H](Cc1c[nH]c2ccccc12)N1C(=O)c2ccccc2C1=O | 113% (inactive) |
| O=C(NC1CCNCC1)c1[nH]ncc1NC(=O)c1c(Cl)cccc1Cl | 126% (inactive) |
| CC(C)C[C@H](NC(=O)CNC(=O)c1cc(Cl)ccc1Cl)B1OC(=O)CC(CC(=O)O)(C(=O)O)O1 (some centres not stated) | 104% (inactive) |
